Experimental data published in PubChem BioAssay (Tox21).
Inconclusive results are not listed. The source made the active and inactive calls. Unless noted, calls come from the whole dose curve; as a rule, active = well fitted curve in the direction sought with a large enough effect in the repeat runs; inconclusive = weak or mixed curves; inactive = no such curve, though single readings can be large; an effect the other way counts as inactive or inconclusive.

Key:
[1] = qHTS assay to identify small molecule agonists of the TGF-beta/Smad signaling pathway - cell viability counter screen (AID 1346829); note: top concentration of the series differs between compounds; nearly all actives have a fitted effect of over 45% in size
Summary of the method: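 Compound-treated SBE-bla HEK 293T cells (5 hr, 37 C) were assessed for viability with CellTiter-Glo in parallel with the reporter read.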

[2] = qHTS assay to identify small molecule agonists of the TGF-beta/Smad signaling pathway (AID 1346859; active = well fitted activation curve with a large enough effect in the signal ratio in the repeat runs, not every such curve was filed as active; the % refers to the signal ratio; note: series mostly up to about 77 µM)
Summary of the method: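 Each well held 4,000 SBE-bla HEK 293T cells incubated overnight before compound addition; 5 hr later the cleavable FRET substrate went on for 2 hr at room temperature, and fluorescence was read at two emissions.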

[3] = Human pregnane X receptor (PXR) small molecule agonists, qHTS cell viability counter screen (AID 1346977); note: nearly all actives have a fitted effect of over 50% in size
Summary of the method: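 Tox21 qHTS format; PXR-Luc HepG2, 2,000/well, charcoal-stripped FBS 5%. Cpd exposure 24hr. Read: CellTiter-Fluor fluorescence, multiplexed with luciferase.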

[4] = Caspase-3/7 induction in HepG2 cells by small molecules, qHTS assay (AID 1346978); note: nearly all actives have a fitted effect of over 15% in size
Summary of the method: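 Caspase-3/7 induction was measured by Caspase-Glo 3/7 luminescence (30 min, room temperature) after a 17 hr compound exposure of wild-type HepG2 cells seeded at 2,000 per well and pre-incubated 5 hr.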

[5] = Caspase-3/7 induction in CHO-K1 cells by small molecules, qHTS cell viability counter screen (AID 1346979); note: nearly all actives have a fitted effect of over 35% in size
Summary of the method: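 CellTiter-Fluor viability check, qHTS format: wild-type CHO-K1, 16hr compound treatment, 1hr reagent incubation, fluorescence read.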

[6] = Caspase-3/7 induction in CHO-K1 cells by small molecules, qHTS assay (AID 1346980); note: nearly all actives have a fitted effect of over 15% in size
Summary of the method: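 Luminescent Caspase-Glo 3/7 read (30min, room temperature) quantified apoptosis induction. Cells were wild-type CHO-K1, treated with compound for 17hr at 37 C and 5% CO2.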

[7] = Caspase-3/7 induction in HepG2 cells by small molecules, qHTS cell viability counter screen (AID 1346981); note: series mostly up to about 92 µM; nearly all actives have a fitted effect of over 30% in size
Summary of the method: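 In this quantitative HTS counter screen, compounds delivered in DMSO were left on unmodified HepG2 cells for 16 hr at 37 C. Viability was then determined fluorometrically with CellTiter-Fluor, in parallel with caspase-3/7 induction in the same wells.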

[8] = biological target: Nuclear receptor subfamily 1 group I member 2 (Homo sapiens) (UniProt O75469); experiment: Human pregnane X receptor (PXR) small molecule agonists, qHTS assay (AID 1346982); note: nearly all actives have a fitted effect of over 35% in size; note: potency is the fitted concentration of half-maximal effect
Summary of the method: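 Reporter HepG2 cells expressing PXR-Luc are cultured in charcoal-stripped FBS (5%), treated with compounds for 24 hr at 37 C, and assayed by ONE-Glo luminescence after 30 min at room temperature.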

[9] = biological target: Cytochrome P450 2D6 (Homo sapiens) (UniProt P10635); experiment: Cytochrome P450 Family 2 Subfamily D Member 6 (CYP2D6) small molecule antagonists: luciferase reporter qHTS assay (AID 1671196); note: nearly all actives have a fitted effect of over 50% in size; note: potency is the fitted concentration of half-maximal effect; for activity change, negative = inhibition: series mostly up to about 120 µM
Summary of the method: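 Test chemicals meet CYP2D6 plus proluciferin substrate (10 min, RT); NADPH regenerating solution then drives turnover for 1 h. Detection reagent halts the reaction; luminescence measured after 20 min.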

[10] = biological target: Cytochrome P450 2C19 (Homo sapiens) (UniProt P33261); experiment: Cytochrome P450 Family 2 Subfamily C Member 19 (CYP2C19) small molecule antagonists: luciferase reporter qHTS assay (AID 1671197); note: nearly all actives have a fitted effect of over 65% in size; note: potency is the fitted concentration of half-maximal effect; for activity change, negative = inhibition: series mostly up to about 120 µM
Summary of the method: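 P450-Glo CYP2C19 screening system; proluciferin substrate; DMSO compound stocks; 10 min RT preincubation; NADPH regeneration, 1 h at 37C; luciferin detection reagent, 20 min RT; luminescence as RLU.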

[11] = biological target: Cytochrome P450 2C9 (Homo sapiens) (UniProt P11712); experiment: Cytochrome P450 Family 2 Subfamily C Member 9 (CYP2C9) small molecule antagonists: luciferase reporter qHTS assay (AID 1671198); note: nearly all actives have a fitted effect of over 50% in size; note: potency is the fitted concentration of half-maximal effect; for activity change, negative = inhibition: series mostly up to about 120 µM
Summary of the method: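 Enzyme-substrate mix preincubated with compound 10 min at room temperature; reaction started with NADPH regeneration solution, 1 h 37C. Luminescent luciferin product read after 20 min detection reagent.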

[12] = biological target: Voltage-gated inwardly rectifying potassium channel KCNH2 (Homo sapiens) (UniProt Q12809); experiment: Human Ether-a-go-go-Related Gene (hERG) channel small molecule antagonists: fluorescence cell-based qHTS assay (AID 1671200);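 note: hERG-expressing U2OS cells given a thallium stimulus after FluxOR II dye loading; series mostly up to about 77 µM; nearly all actives have a fitted effect of over 50% in size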
Summary of the method: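 Kinetic two-minute fluorescence traces, sampled at 1 s, were collected following thallium stimulus of U2OS cells (1000 per well) that had been cultured overnight at 37 C and loaded with FluxOR II.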

[13] = biological target: Cytochrome P450 3A4 (Homo sapiens) (UniProt P08684); experiment: Cytochrome P450 Family 3 Subfamily A Member 4 (CYP3A4) small molecule antagonists: luciferase reporter qHTS assay (AID 1671201); note: nearly all actives have a fitted effect of over 50% in size; note: potency is the fitted concentration of half-maximal effect; for activity change, negative = inhibition: series mostly up to about 120 µM
Summary of the method: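 Proluciferin-to-luciferin conversion by CYP3A4, NADPH-regenerated, 1 h RT; luminescence read as RLU. Ketoconazole as control.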

[14] = biological target: Cytochrome P450 1A2 (Homo sapiens) (UniProt P05177); experiment: Cytochrome P450 Family 1 Subfamily A Member 2 (CYP1A2) small molecule antagonists: luciferase reporter qHTS assay (AID 1671199); note: nearly all actives have a fitted effect of over 50% in size; note: potency is the fitted concentration of half-maximal effect; for activity change, negative = inhibition: series mostly up to about 120 µM
Summary of the method: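 Steps: enzyme-substrate mix dispensed; test compounds and furafylline control pinned in; 10 min room temperature; NADPH regeneration solution added, 1 h; reaction stopped with luciferin detection reagent; luminescence read after 20 min.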

[15] = biological target: Thyrotropin-releasing hormone receptor (Homo sapiens) (UniProt P34981); experiment: qHTS assay to identify small molecule antagonists of the thyrotropin-releasing hormone receptor (TRHR) signaling pathway (AID 1346877; active = well fitted inhibition curve with a large enough effect in the repeat runs, not every such curve was filed as active; note: series mostly up to about 51 µM)
Summary of the method: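 Kinetic fluorescence (3 min, 1 s resolution) following stimulation with TRH at 1 nM final; HEK293 cells bearing human TRHR; 5 min compound preincubation at RT; concentration-response over 15 points, triplicates.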

[16] = biological target: Thyrotropin-releasing hormone receptor (Homo sapiens) (UniProt P34981); experiment: qHTS assay to identify small molecule agonists of the thyrotropin-releasing hormone receptor (TRHR) signaling pathway (AID 1346891; calls by dose curve; note: series mostly up to about 58 µM)
Summary of the method: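 Screening of agonists relied on calcium signalling in HEK293 cells expressing human TRHR: dye loading 2 h at 37 °C preceded compound addition and a 3-min fluorescence time course.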

[17] = biological target: Nuclear receptor subfamily 1 group I member 2 (Rattus norvegicus) (UniProt Q9R1A7); experiment: Rat pregnane X receptor (rPXR) activation by small molecules, qHTS assay (AID 1346983); conditions: rPXR luciferase reporter cells, One-Glo luminescence, 24 h; hits give high values; note: nearly all actives have a fitted effect of over 20% in size
Summary of the method: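 Luminescent readout (One-Glo luciferase, 30 min room temperature) followed 24 hr compound treatment at 37 C of rPXR cells plated 2,000 per well and preincubated 5hr; qHTS format with compounds delivered in DMSO.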

[18] = biological target: Nuclear receptor subfamily 1 group I member 2 (Homo sapiens) (UniProt O75469); experiment: CYP3A4 induction through human pregnane X receptor (PXR) by small molecules, qHTS assay (AID 1346984); note: nearly all actives have a fitted effect of over 40% in size
Summary of the method: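 Induction measured in HepG2-based DPX-2 cells co-expressing human PXR and a CYP3A4 promoter-driven luciferase. After a 24-hour compound exposure, cells received CYP3A4 luciferin substrate at 3uM final for 3 hours, and light output was then recorded.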

[19] = biological target: Nuclear receptor subfamily 1 group I member 2 (Homo sapiens) (UniProt O75469); experiment: Human pregnane X receptor (PXR) activation by small molecules, qHTS assay (AID 1346985); note: nearly all actives have a fitted effect of over 40% in size
Summary of the method: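 DPX-2 cells (HepG2 co-transfected with a PXR response element and a CYP3A4-promoter luciferase construct) were seeded at 2,000 per well, rested 5 hr at 37C, then exposed to DMSO-dissolved compounds for 24 hr. Activation was read as luciferase luminescence.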
% is set by controls: 0 for no effect and ±100 for the full control effect.

Cytochrome P450 2C19 (Homo sapiens), sequence (P33261 whole entry, looked up): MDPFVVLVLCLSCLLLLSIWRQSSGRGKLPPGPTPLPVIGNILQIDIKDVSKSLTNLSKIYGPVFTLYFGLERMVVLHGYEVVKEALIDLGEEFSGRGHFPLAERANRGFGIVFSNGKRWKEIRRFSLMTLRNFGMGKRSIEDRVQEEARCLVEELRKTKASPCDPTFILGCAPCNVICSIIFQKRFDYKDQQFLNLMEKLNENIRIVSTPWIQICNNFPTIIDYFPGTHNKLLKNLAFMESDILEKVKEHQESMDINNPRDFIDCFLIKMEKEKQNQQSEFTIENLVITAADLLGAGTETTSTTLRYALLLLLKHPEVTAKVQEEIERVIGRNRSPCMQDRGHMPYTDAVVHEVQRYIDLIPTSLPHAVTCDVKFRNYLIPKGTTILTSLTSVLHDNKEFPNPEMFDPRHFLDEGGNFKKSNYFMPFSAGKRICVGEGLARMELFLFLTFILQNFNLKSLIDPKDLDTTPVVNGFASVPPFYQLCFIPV
Cytochrome P450 1A2 (Homo sapiens), sequence (P05177 whole entry, looked up): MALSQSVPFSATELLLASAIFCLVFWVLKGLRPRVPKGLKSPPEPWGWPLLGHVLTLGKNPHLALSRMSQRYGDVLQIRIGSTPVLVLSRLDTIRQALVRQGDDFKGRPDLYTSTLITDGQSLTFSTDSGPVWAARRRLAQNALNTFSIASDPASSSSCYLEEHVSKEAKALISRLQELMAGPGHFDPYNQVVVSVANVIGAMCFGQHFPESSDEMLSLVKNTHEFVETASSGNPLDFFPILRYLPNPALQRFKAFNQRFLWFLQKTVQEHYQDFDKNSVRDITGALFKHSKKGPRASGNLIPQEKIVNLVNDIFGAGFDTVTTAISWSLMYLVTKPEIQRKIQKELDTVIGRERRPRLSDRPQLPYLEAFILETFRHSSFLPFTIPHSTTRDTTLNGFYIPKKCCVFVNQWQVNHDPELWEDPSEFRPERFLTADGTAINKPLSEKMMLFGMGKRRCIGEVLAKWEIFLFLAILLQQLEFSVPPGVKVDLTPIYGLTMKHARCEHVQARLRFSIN
Nuclear receptor subfamily 1 group I member 2 (Homo sapiens), sequence (O75469 whole entry, looked up): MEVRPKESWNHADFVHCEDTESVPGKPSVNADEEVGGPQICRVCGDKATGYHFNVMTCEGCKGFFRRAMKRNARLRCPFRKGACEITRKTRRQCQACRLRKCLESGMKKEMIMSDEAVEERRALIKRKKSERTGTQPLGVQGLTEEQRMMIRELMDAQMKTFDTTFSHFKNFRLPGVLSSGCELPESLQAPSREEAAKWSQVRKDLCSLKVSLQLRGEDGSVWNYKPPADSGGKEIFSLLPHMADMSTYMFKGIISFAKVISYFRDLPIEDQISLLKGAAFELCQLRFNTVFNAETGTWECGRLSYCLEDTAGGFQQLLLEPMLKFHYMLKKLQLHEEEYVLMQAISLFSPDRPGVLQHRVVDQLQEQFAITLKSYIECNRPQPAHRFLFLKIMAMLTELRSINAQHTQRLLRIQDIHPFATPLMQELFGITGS
Cytochrome P450 3A4 (Homo sapiens), sequence (P08684 whole entry, looked up): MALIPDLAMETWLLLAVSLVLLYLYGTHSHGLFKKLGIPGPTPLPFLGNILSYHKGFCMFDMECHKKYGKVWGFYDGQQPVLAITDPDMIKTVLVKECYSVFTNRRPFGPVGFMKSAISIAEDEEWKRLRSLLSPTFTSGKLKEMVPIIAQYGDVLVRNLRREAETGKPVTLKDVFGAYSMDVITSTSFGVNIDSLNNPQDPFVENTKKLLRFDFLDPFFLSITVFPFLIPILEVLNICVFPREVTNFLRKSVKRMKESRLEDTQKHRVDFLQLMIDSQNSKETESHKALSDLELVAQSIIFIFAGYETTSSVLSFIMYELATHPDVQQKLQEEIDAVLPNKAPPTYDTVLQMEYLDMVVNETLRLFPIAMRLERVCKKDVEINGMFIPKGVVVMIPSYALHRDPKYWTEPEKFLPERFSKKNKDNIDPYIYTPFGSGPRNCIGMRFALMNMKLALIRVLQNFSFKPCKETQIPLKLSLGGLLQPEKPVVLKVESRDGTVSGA
Cytochrome P450 2C9 (Homo sapiens), sequence (P11712 whole entry, looked up): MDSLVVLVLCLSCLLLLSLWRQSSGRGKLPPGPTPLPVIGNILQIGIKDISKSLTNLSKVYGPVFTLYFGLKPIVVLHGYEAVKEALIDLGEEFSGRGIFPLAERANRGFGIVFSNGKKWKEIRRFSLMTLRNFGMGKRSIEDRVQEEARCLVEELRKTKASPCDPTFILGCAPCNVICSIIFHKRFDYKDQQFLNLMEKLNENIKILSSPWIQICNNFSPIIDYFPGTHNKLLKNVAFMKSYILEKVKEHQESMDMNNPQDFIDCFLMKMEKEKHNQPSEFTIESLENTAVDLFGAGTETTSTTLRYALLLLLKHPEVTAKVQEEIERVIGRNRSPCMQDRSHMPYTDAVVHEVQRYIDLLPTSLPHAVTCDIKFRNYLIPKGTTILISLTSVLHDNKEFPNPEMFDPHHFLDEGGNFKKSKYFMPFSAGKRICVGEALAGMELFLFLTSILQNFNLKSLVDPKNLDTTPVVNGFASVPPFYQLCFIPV
Thyrotropin-releasing hormone receptor (Homo sapiens), sequence (P34981 whole entry, looked up): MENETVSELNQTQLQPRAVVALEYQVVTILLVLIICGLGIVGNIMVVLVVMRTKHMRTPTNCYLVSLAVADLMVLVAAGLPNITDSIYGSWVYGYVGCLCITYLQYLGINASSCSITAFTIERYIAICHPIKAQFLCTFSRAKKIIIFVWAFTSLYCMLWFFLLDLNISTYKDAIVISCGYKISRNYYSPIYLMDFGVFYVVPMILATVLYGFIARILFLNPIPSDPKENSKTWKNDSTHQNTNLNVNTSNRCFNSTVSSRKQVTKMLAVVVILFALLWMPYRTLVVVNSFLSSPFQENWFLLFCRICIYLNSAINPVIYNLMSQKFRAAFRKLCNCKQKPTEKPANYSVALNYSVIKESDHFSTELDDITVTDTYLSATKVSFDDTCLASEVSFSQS
Cytochrome P450 2D6 (Homo sapiens), sequence (P10635 whole entry, looked up): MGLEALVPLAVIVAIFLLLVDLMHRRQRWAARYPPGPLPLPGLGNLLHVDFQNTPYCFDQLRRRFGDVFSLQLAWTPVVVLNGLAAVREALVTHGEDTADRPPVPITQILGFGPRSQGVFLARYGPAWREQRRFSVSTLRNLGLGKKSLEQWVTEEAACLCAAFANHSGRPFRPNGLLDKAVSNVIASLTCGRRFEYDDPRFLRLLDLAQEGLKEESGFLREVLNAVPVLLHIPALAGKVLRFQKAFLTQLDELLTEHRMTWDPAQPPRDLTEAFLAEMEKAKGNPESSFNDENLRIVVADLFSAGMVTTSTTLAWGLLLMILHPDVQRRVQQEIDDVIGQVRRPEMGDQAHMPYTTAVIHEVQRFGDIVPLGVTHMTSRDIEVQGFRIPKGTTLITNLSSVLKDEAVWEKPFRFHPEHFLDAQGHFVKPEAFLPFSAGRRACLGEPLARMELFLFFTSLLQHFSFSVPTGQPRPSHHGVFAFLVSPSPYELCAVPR
Nuclear receptor subfamily 1 group I member 2 (Rattus norvegicus), sequence (Q9R1A7 whole entry, looked up): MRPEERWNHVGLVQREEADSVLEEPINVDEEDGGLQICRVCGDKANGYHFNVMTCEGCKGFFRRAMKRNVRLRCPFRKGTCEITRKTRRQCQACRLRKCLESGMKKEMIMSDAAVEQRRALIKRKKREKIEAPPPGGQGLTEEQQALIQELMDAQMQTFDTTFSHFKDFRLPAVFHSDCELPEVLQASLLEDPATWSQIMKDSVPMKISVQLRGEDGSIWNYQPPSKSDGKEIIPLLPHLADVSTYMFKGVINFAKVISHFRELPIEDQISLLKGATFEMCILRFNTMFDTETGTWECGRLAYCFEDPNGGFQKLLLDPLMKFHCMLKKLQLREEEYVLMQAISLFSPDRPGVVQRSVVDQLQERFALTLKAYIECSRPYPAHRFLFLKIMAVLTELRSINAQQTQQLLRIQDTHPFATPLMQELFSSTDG
Voltage-gated inwardly rectifying potassium channel KCNH2 (Homo sapiens), sequence (Q12809 whole entry, looked up): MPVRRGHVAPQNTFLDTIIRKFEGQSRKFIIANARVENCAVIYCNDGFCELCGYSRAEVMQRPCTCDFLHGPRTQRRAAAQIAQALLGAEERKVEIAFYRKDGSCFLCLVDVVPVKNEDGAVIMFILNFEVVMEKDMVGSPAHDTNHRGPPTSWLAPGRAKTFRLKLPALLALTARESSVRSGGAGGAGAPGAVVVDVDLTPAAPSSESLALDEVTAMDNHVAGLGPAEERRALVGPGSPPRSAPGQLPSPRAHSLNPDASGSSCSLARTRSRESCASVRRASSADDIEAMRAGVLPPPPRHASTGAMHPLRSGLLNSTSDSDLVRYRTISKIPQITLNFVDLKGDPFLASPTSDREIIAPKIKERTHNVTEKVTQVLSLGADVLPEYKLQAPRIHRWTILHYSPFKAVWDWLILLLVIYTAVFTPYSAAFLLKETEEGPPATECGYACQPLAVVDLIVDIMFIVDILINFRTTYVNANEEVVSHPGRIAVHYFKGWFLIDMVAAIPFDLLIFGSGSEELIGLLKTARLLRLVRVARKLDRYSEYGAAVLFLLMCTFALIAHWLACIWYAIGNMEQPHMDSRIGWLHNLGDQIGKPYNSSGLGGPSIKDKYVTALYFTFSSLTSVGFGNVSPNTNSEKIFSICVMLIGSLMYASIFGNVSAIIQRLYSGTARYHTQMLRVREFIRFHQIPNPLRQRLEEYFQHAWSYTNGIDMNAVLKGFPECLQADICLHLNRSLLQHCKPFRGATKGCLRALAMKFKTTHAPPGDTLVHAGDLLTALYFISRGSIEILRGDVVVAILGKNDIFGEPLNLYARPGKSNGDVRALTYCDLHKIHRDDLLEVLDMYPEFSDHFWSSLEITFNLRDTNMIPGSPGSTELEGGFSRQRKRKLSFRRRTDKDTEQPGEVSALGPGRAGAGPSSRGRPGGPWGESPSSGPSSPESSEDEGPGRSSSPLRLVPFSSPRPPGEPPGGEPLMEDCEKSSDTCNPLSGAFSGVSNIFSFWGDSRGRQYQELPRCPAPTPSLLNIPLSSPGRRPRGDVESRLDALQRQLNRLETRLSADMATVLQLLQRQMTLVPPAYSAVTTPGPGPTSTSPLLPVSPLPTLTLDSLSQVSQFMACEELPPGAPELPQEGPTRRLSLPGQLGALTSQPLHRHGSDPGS

CCOCCOCC
inactive: outcome [1] | outcome [2] | outcome [3] | outcome [4] | Potency [5] | outcome [6] | outcome [7] | Potency [8] | Potency [9] | Potency [10] | Potency [11] | Potency [12] | Potency [13]

O=Cc1ccccc1Cl
inactive: outcome [1] | outcome [2] | outcome [3] | outcome [4] | Potency [5] | outcome [6] | outcome [7] | Potency [8] | Potency [10] | Potency [11] | Potency [14] | Potency [12]

NCC1(Cc2noc(=O)[nH]2)CCCCC1
inactive: outcome [1] | outcome [2] | outcome [3] | outcome [4] | Potency [5] | outcome [6] | outcome [7] | Potency [8] | Potency [9] | Potency [12]

CCCC(=O)OC/C=C(\C)CCC=C(C)C
inactive: outcome [1] | outcome [2] | outcome [3] | outcome [4] | Potency [5] | outcome [6] | outcome [7] | Potency [8] | Potency [9] | Potency [10] | Potency [13]

O=C1CCC(=O)N1Cl
inactive: outcome [1] | outcome [2] | outcome [3] | outcome [4] | Potency [5] | outcome [6] | outcome [7] | Potency [8] | Potency [9] | Potency [10] | Potency [11] | Potency [12] | Potency [13]

O=C1c2ccccc2C(=O)c2cc(Cl)ccc21
inactive: activation [2] 1.62% [at 6.97 µM] | activity, negative = inhibition [15] -0.75% [at 4.65 µM] | activation [16] 0.0495% [at 5.23 µM] | activity change, negative = cytotoxicity [3] -0.0384% [at 8.39 µM] | caspase activation [4] -1.72% [at 8.39 µM] | activity change, negative = cytotoxicity [5] 9.78% [at 8.39 µM] | caspase-3/7 activation [6] -0.328% [at 8.39 µM] | activity change, negative = cytotoxicity [7] 3.18% [at 8.39 µM] | activation [8] 8.25% [at 8.39 µM] | activity change, negative = inhibition [9] -1.33% [at 10.5 µM] | activity change, negative = inhibition [10] -15.8% [at 10.5 µM] | activity change, negative = inhibition [11] -13.1% [at 10.5 µM] | activity change, negative = inhibition [12] -0.029% [at 6.97 µM] | activity change, negative = inhibition [13] 5.17% [at 10.5 µM]
active: Potency [14] 0.138 µM

Cn1c(=O)c2[nH]c(Br)nc2n(C)c1=O
inactive: outcome [2] | outcome [15] | outcome [16] | outcome [3] | outcome [4] | Potency [5] | outcome [6] | outcome [7] | Potency [8] | max activation [17] -2.17% | Potency [18] | Potency [19] | Potency [9] | Potency [10] | Potency [11] | Potency [12]

CC(C)(CO)C(O)C(=O)NCCCO (centres undefined)
inactive: outcome [1] | outcome [2] | outcome [3] | outcome [4] | Potency [5] | outcome [6] | outcome [7] | Potency [8] | Potency [9] | Potency [10] | Potency [11] | Potency [12] | Potency [13]

CCCC(=O)Nc1ccc(OCC(O)CNC(C)C)c(C(C)=O)c1 (centres undefined)
inactive: outcome [1] | outcome [2] | outcome [4] | Potency [5] | outcome [6] | outcome [7] | Potency [8] | max activation [17] -1.06% | Potency [18] | Potency [19] | Potency [10] | Potency [12] | Potency [13]

OCC1CCC(CO)CC1 (centres undefined)
inactive: outcome [1] | outcome [2] | outcome [3] | outcome [4] | Potency [5] | outcome [6] | outcome [7] | Potency [8] | Potency [9] | Potency [10] | Potency [11] | Potency [12] | Potency [13]

CCCCCCCCCOC(=O)c1ccccc1C(=O)OCCCCCCCCC
active: Potency [8] 19.3 µM | Potency [10] 39.8 µM | Potency [11] 39.8 µM | Potency [14] 35.5 µM | Potency [13] 7.95 µM
inactive: outcome [2] | outcome [15] | outcome [3] | outcome [4] | Potency [5] | outcome [6] | outcome [7] | Potency [12]

CCC/C=C(\C=O)CC
active: Potency [10] 39.9 µM | Potency [11] 63.3 µM | Potency [13] 39.9 µM
inactive: outcome [2] | outcome [15] | outcome [3] | outcome [4] | Potency [5] | outcome [6] | outcome [7] | Potency [9] | Potency [12]

Nc1nc(-c2ccccc2)c(Br)c(=O)[nH]1
inactive: outcome [2] | outcome [4] | Potency [5] | outcome [6] | outcome [7] | Potency [8] | max activation [17] -0.177% | Potency [18] | Potency [19] | Potency [9] | Potency [10] | Potency [11] | Potency [12] | Potency [13]

CC(=O)O[Si](C)(OC(C)=O)OC(C)=O
active: Potency [13] 5.15 µM
inactive: outcome [2] | outcome [4] | Potency [5] | outcome [6] | outcome [7] | Potency [8] | Potency [9] | Potency [10] | Potency [11] | Potency [14] | Potency [12]

Cc1ccccc1C(N)=O
inactive: outcome [2] | outcome [15] | outcome [16] | outcome [3] | outcome [4] | Potency [5] | outcome [6] | outcome [7] | Potency [8] | Potency [11] | Potency [12] | Potency [13]
active: Potency [9] 56.3 µM

OC1OCCOC1O (centres undefined)
active: Potency [14] 35.6 µM
inactive: outcome [2] | outcome [15] | outcome [4] | Potency [5] | outcome [6] | outcome [7] | Potency [8] | Potency [9] | Potency [11] | Potency [12] | Potency [13]

CC/C(C)=N\O[Si](C)(O/N=C(\C)CC)O/N=C(\C)CC
inactive: outcome [2] | outcome [3] | outcome [4] | Potency [5] | outcome [6] | Potency [8] | Potency [12]
active: Potency [9] 32.1 µM | Potency [10] 22.8 µM | Potency [14] 40.5 µM | Potency [13] 12.8 µM

c1ccc2cnccc2c1
inactive: outcome [2] | outcome [4] | Potency [5] | outcome [6] | outcome [7] | Potency [10] | Potency [11] | Potency [12]
active: Potency [9] 35.6 µM

COc1c2occc2c(OC)c2c(=O)cc(C)oc12
active: Potency [9] 12.3 µM | Potency [10] 3.47 µM | Potency [11] 12.3 µM | Potency [14] 0.144 µM
inactive: outcome [2] | outcome [3] | outcome [4] | Potency [5] | outcome [6] | outcome [7] | max activation [17] -1.72% | Potency [12]

O=C=NCC1CCCC(CN=C=O)C1 (centres undefined)
inactive: outcome [2] | outcome [15] | outcome [16] | outcome [3] | outcome [4] | Potency [5] | outcome [6] | outcome [7] | Potency [12]
active: Potency [9] 31.7 µM | Potency [10] 71 µM | Potency [11] 10 µM
